In PubChem BioAssay (NCATS):
Records with an inconclusive call do not appear. Activity calls are given as the source filed them. Calls follow the shape of the dose curve; as a rule, active = well fitted curve in the direction sought with a large enough effect; inconclusive = small, poorly fitted or top-dose-only effect, or another doubt; inactive = no such curve, though single readings can be large or run the other way.

Target: Nuclear receptor subfamily 1 group I member 2 (Homo sapiens) (UniProt O75469)
Assay: Dual reporter qHTS for antagonist of Pregnane X Receptor (hPXR) against the NCATS DSHEA and TCM libraries: Luminescence Readout (AID 1920060)
Conditions: hPXR dual reporter cells, luciferase luminescence, antagonist mode; series mostly up to 40 µM
From the text: Assay Development and Screening Technology Laboratory (ADST)
National Center for Advancing Translational Sciences (NCATS), Rockville, MD
National Institute of Health (NIH), Bethesda, Maryland
Dietary Supplements and Natural Products have minor oversight of their safety and efficacy. We assembled a collection of Dietary Supplements and Natural Products (DSNP) as well as Traditional Chinese Medicinal (TCM) Plant extracts, which were screened against an in vitro panel of assays, including a liver cytochrome p450 enzyme panel, CAR/PXR signaling pathways, and P-gp transporter assays, to assess their activity. This pipeline facilitated the interrogation of Natural Product-Drug Interaction (NaPDI) through prominent metabolizing pathways. In addition, we compared the activity profiles of the DSNP/TCM substances with those of an approved drug collection. Many of the approved drugs have well-annotated mechanisms of action (MOA) while the MOAs for most of the DSNP and TCM samples remain unknown. Based on the premise that compounds with similar activity profiles tend to share similar targets or MOA, we clustered the library activity profiles to identify overlap with the NCATS Pharmaceutical Collection to predict the MOAs of the DSNP/TCM substances. Overall, we highlight four significant bioactivity profiles (measured by p-values) as examples of this prediction. To assess broad cytotoxicity, we employed screening against a HepG2 cell line. In addition, transporter-mediated drug interactions are utilized in the characterization of DDIs using a P-glycoprotein (P-gp) assays. To profile potential P-gp activity, a differential cell viability was measured against two cell lines: a parental KB-3-1 human cervical adenocarcinoma cell line and the drug-resistant subline KB-8-5-11 that overexpresses P-gp.
To this end, we profiled both collections for potential CAR and/or PXR activity, employing a previously published 1536-well qHTS assay.
[1] Lee TD, et al. A High-Throughput Screen of a Library of Therapeutics Identifies Cytotoxic Substrates of P-glycoprotein. Mol Pharmacol. Nov 2019;96(5):629-640. doi:10.1124/mol.119.115964
For PXR luciferase reporter gene assays, we used hPXR-LucHepG2cells provided by Dr. Taosheng Chen (Department of Chemical Biology and Therapeutics, St. Jude Children's Research Hospital). Cells were cultured in EMEM supplemented with 10% fetal bovine serum, 100U/mL penicillin and 100ug/mL streptomycin, and 500ug/mL of geneticin.
PROTOCOL TABLE (as described by Inglese J, Shamu CE and Guy RK. 2007)
SEQUENCE No. (e.g., 1, 2, 3, etc.); PARAMETER (e.g., Cells, Incubation, Reagent, etc.); VALUE; DESCRIPTION.
1; Cells; 5 uL; hPXR-LucHepG2; white solid-bottom Greiner plate.
2; Incubation; 5h; 37C, 95% humidity, 5% CO2
3; Compounds and control; 23 nL; Kalypsis pintool (Wako USA).
4; Reagent; 1uL; rifampicin (RIF) in the antagonist mode.
6; Reagent; 1 uL; CellTiter-Fluor detection reagent.
7; Incubation; 1 hr; 37C, 5% CO2.
8; Read; Fluorescence; ViewLux plate reader.
9; Reagent; 4 uL; ONE-Glo Luciferase detection reagent.
10; Incubation; 30 min; room temperature.
11; Read; Luminescence; ViewLux plate reader.
NOTES (numbers refer to Sequence numbers above)
1. Briefly, 5uL of hPXR-LucHepG2 cells in phenol red-free DMEM containing 5% charcoal-stripped FBS, 1 mM sodium pyruvate (Invitrogen), 2 mM L-glutamine (Invitrogen), and 100 U/mL penicillin and 100ug/mL streptomycin were dispensed using a BioRAPTR FRD at 4 x 10^5cells/mL (2000cells/well) in tissue culture-treated 1536-well white assay plates (GreinerBio-One).
2. Plates were incubated for 5h at 37C, 95% humidity, and 5% CO2 to allow for cell attachment.
3. Compounds (final concentration for most substances ranged from 15.6 nM to 45.9uM), positive SPA70 (final concentration range of 2.8 nM to 92uM for the antagonist mode), and cytotoxicity control tetraoctyl ammonium bromide (final concentration of 92uM) were transferred (23 nL) via pintool (Wako Automation).
4-5. […]

Nuclear receptor subfamily 1 group I member 2 (Homo sapiens), sequence (O75469 whole entry, looked up): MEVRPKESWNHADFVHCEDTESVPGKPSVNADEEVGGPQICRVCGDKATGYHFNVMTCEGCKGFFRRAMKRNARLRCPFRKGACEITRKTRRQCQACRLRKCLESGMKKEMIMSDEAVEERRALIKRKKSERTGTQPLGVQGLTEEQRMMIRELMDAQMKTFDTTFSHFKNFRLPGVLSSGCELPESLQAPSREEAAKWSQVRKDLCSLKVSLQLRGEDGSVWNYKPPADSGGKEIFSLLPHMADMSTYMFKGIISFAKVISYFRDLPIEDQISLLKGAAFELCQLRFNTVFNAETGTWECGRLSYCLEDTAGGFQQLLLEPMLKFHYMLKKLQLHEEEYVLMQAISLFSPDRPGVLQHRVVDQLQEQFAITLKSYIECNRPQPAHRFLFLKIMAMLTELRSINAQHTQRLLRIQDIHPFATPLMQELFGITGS

| SMILES | outcome |
| --- | --- |
| C=C(C)C1CC=C(C)C(O)C1 (stereo not given) | inactive |
| CC(C)=CCC[C@](C)(OC1OC(COC2OCC(O)C(O)C2O)C(O)C(O)C1O)[C@H]1CC[C@]2(C)[C@@H]1[C@H](O)C[C@@H]1[C@@]3(C)CC[C@H](OC4OC(CO)C(O)C(O)C4OC4OC(CO)C(O)C(O)C4O)C(C)(C)[C@@H]3CC[C@]12C (stereo not given in full) | inactive |
| C=C1CC/C=C(/C)CC[C@@H]2[C@@H]1CC2(C)C | inactive |
| COc1ccc(-c2coc3cc(O[C@@H]4O[C@H](CO)[C@@H](O)[C@H](O)[C@H]4O)ccc3c2=O)cc1 | inactive |
| CC(=O)OC/C=C/c1ccccc1 | inactive |
| CCCCC/C=C/C(=O)CCc1ccc(O)c(OC)c1 | inactive |
| C=C1CC[C@H](O)C/C1=C\C=C1/CCC[C@]2(C)[C@@H]([C@H](C)CC[C@H](C)C(C)C)CC[C@@H]12 | inactive |
| CC1=CCC(=C(C)C)CC1 | inactive |
| O=C(/C=C/c1ccc(O)c(O)c1)O[C@@H]1CC(O)(C(=O)O)C[C@@H](OC(=O)/C=C/c2ccc(O)c(O)c2)C1O (stereo not given in full) | inactive |
| Cc1ccc(O)c(O)c1 | inactive |
| O=C(/C=C/c1ccc(O)c2c1[C@H](C(=O)O)[C@@H](c1ccc(O)c(O)c1)O2)O[C@H](Cc1ccc(O)c(O)c1)C(=O)O | inactive |
| CC1=C2[C@H]([C@@H](C)CC[C@@H]2/C=C(\C)C(=O)O)[C@@H](O)C1 | inactive |
| O=c1cc(-c2ccc(O)c(O)c2)oc2cc(O[C@@H]3O[C@@H](CO)[C@@H](O)[C@@H](O)[C@H]3O)cc(O)c12 | inactive |
| COc1cc(/C=C/c2ccccc2)oc(=O)c1 | inactive |
| CCCCC/C=C/C/C=C/CCCCCCCC(=O)O | inactive |
| O=C(/C=C/c1ccc(O)c(O)c1)OC1[C@H](O)CC(O)(C(=O)O)C[C@@H]1O (stereo not given in full) | inactive |
| CC1=CCC(O)(C(C)C)CC1 (stereo not given) | inactive |
| CC1(C)CC[C@]2(C(=O)O)CC[C@]3(C)C(=CCC4[C@@]5(C)CC[C@@H](O)C(C)(C)C5CC[C@]43C)C2C1 (stereo not given in full) | inactive |
| Oc1cc(O)c2c(c1)O[C@@H](c1cc(O)c(O)c(O)c1)[C@H](O)C2 | inactive |
| CCCCCCCCCCCCCCCCCCCCCC(=O)O | inactive |

| SMILES | outcome |
| --- | --- |
| COc1ccc(/C=C/c2cc(OC)cc(=O)o2)cc1 | inactive |
| CCCCCC(=O)O | inactive |
| CC(C)[C@H](C)CC[C@@H](C)[C@H]1CC[C@H]2[C@@H]3CC=C4C[C@@H](O)CC[C@]4(C)[C@H]3CC[C@]12C | inactive |
| O=Cc1ccccc1O | inactive |
| CC1=CC[C@H](C(C)C)C=C1 | inactive |
| C=CCc1ccc(OC)c(OC)c1 | inactive |
| CC(C)(O)[C@@H]1CC[C@](C)([C@H]2[C@@H](O)C[C@@]3(C)[C@@H]4C[C@H](O)[C@H]5C(C)(C)[C@@H](O[C@@H]6OC[C@@H](O)[C@H](O)[C@H]6O[C@@H]6O[C@H](CO)[C@@H](O)[C@H](O)[C@H]6O)CC[C@@]56C[C@@]46CC[C@]23C)O1 | inactive |
| COc1ccccc1/C=C/C=O | inactive |
| C=C(C)C(CC=C(C)C)CC12CC(CC=C(C)C)C(C)(C)C(CC=C(C)C)(C(=O)/C(=C(\O)c3ccc(O)c(O)c3)C1=O)C2=O (stereo not given) | inactive |
| C=CC(C)(CCC=C(C)C)OC(C)=O (stereo not given) | inactive |
| O=C(O[C@@H]1Cc2c(O)cc(O)cc2O[C@@H]1c1ccc(O)c(O)c1)c1cc(O)c(O)c(O)c1 | inactive |
| CCCCCCCCC/C=C/C(=O)CCc1ccc(O)c(OC)c1 | inactive |
| O=C(O)c1ccccc1 | inactive |
| COc1cc(-c2oc3cc(O)cc(O)c3c(=O)c2O)ccc1O | inactive |
| C=C1C[C@@]23CC[C@H]4[C@](C)(CCC[C@]4(C)C(=O)O[C@@H]4O[C@H](CO)[C@@H](O)[C@H](O)[C@H]4O)[C@@H]2CC[C@]1(O[C@H]1O[C@@H](CO)[C@H](O)[C@@H](O)[C@@H]1O)C3 | inactive |
| CC(=O)O[C@H]1[C@H](O[C@H]2CC[C@]34C[C@]35CC[C@]3(C)[C@@H]([C@@]6(C)CC[C@@H](C(C)(C)O)O6)[C@@H](O)C[C@@]3(C)[C@@H]5C[C@H](O[C@@H]3O[C@H](CO)[C@@H](O)[C@H](O)[C@H]3O)[C@H]4C2(C)C)OC[C@@H](O)[C@@H]1O | inactive |
| CC(C)=CCC[C@](C)(O[C@@H]1O[C@H](CO)[C@@H](O)[C@H](O)[C@H]1O)[C@H]1CC[C@]2(C)[C@@H]1[C@H](O)C[C@@H]1[C@@]3(C)CC[C@H](O)C(C)(C)[C@@H]3[C@@H](O[C@@H]3O[C@H](CO)[C@@H](O)[C@H](O)[C@H]3O[C@@H]3O[C@@H](C)[C@H](O)[C@@H](O)[C@H]3O)C[C@]12C | inactive |
| C=C/C(C)=C/C/C=C(\C)CCC=C(C)C | inactive |
| CC[C@H](CC[C@@H](C)[C@H]1CCC2C3CCC4C[C@@H](O)CC[C@]4(C)C3CC[C@@]21C)C(C)C (stereo not given in full) | inactive |
| CC12CC3(O)OC(O1)C1(COC(=O)c4ccc(O)cc4)C3CC21OC1OC(CO)C(O)C(O)C1O (stereo not given) | inactive |
